{"source": "PubChem BioAssay (NCI)", "note": "This is part of a sample that, as a whole, favours compounds with a hit. Of some 83,000 tested, about 20% had one in any assay.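 Single-concentration screen, 48 h exposure, 96-well plates. Endpoint: percent growth. Below 10 = active.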 The source made the active and inactive calls."}
{"test_system": "OVCAR-4 ovarian", "assay": "NCI-60 one-dose screen, 48 h (100 = growth as untreated, 0 = no growth, -100 = all killed)", "settings": "10 µM unless noted"}
{"smiles": "CC(C)=CCC[C@](C)(O)[C@H]1CC[C@]2(C)[C@@H]1CC[C@@H]1[C@@]3(C)C/C(=C/c4ccccc4)C(=O)C(C)(C)[C@@H]3CC[C@]12C", "growth": "89.2% (inactive)"}
{"smiles": "O=C1Nc2ccccc2/C1=C\\c1c(-c2ccc(F)cc2)nc2ccccn12", "growth": "83.9% (inactive)"}
{"smiles": "CC(c1ccccc1)C(C(=O)c1ccccc1)c1ccccc1", "note": "(stereo not drawn)", "growth": "96% (inactive)"}
{"smiles": "CC(=O)[C@H]1CCC/C=C/[C@@H]2C[C@H](O)C[C@H]2[C@H](O)/C=C/C(=O)O1", "growth": "18.9% (inactive)"}
{"smiles": "COc1cc(/C=C\\c2cc(/C=C\\c3ccc(O)c(OC)c3)n(C(=O)COc3ccccc3)n2)ccc1O", "growth": "25.6% (inactive)"}
{"smiles": "N#C/C(=C\\c1cccc(C#N)c1)c1ccccc1", "growth": "98.8% (inactive)"}
{"smiles": "COc1cc2cc(Oc3cccc(NC(=O)Nc4cc(C(F)(F)F)cc(C(F)(F)F)c4)c3)c(C)nc2cc1OC", "growth": "27.9% (inactive)"}
{"smiles": "Cc1ccc(-n2nc3c(c(C#N)c2=O)CC(c2ccccc2[N+](=O)[O-])C([N+](=O)[O-])=C3O)cc1", "note": "(stereo not drawn)", "growth": "75.2% (inactive)"}
{"smiles": "Cc1nc2sccn2c1-c1cn2ccsc2n1", "growth": "70.8% (inactive)"}
{"smiles": "Cc1cc(Cl)nc(N(CCNc2ccnc3cc(Cl)ccc23)Cc2ccccn2)n1", "growth": "35% (inactive)"}
{"smiles": "COC(=O)C(CC=O)C(=O)C(=O)Nc1cccc(C(F)(F)F)c1", "note": "(stereo not drawn)", "growth": "105% (inactive)"}
{"smiles": "COc1cc(/C=C\\c2cc(OC)c(OC)c(OC)c2)cc(N)c1OC", "growth": "128% (inactive)"}
{"smiles": "CC1(C)NCCC[C@]2(C)[C@H]3CC[C@@H]4[C@H]5[C@H](C(=O)/C=C/c6ccco6)CC[C@]5(CO)CC[C@@]4(C)[C@]3(C)CC[C@@H]12", "growth": "79.9% (inactive)"}
